# Results published in PubChem BioAssay (NCI).
# This is part of a sample that, as a whole, favours compounds with a hit. Of some 83,000 tested, about 20% had one in any assay.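 Single-dose data. Exposure time 48 hours. Values below 10 considered active.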 Unmarked numbers belong to inactive results. Activity calls are given as the source filed them.
# How the values were obtained:
# Assay in all cases: NCI-60 one-dose screen, 48 h (100 = growth as untreated, 0 = no growth, -100 = all killed)
# Conditions in all cases: 10 µM unless noted
# DU-145 prostate = test system: DU-145 prostate
# K-562 leukemia = test system: K-562 leukemia
# MALME-3M melanoma = test system: MALME-3M melanoma
# MDA-MB-231 breast = test system: MDA-MB-231 breast
# RXF 393 renal = test system: RXF 393 renal
# SF-268 CNS = test system: SF-268 CNS
# SF-295 CNS = test system: SF-295 CNS
# SF-539 CNS = test system: SF-539 CNS
# UACC-257 melanoma = test system: UACC-257 melanoma
# M14 melanoma = test system: M14 melanoma
# HCT-15 colon = test system: HCT-15 colon
# HT29 colon = test system: HT29 colon
# SNB-75 CNS = test system: SNB-75 CNS
# SNB-19 CNS = test system: SNB-19 CNS
# U251 CNS = test system: U251 CNS
# PC-3 prostate = test system: PC-3 prostate
# SK-MEL-5 melanoma = test system: SK-MEL-5 melanoma
# UACC-62 melanoma = test system: UACC-62 melanoma
# LOX IMVI melanoma = test system: LOX IMVI melanoma
# SK-MEL-28 melanoma = test system: SK-MEL-28 melanoma
SMILES,growth (DU-145 prostate),growth (K-562 leukemia),growth (MALME-3M melanoma),growth (MDA-MB-231 breast),growth (RXF 393 renal),growth (SF-268 CNS),growth (SF-295 CNS),growth (SF-539 CNS),growth (UACC-257 melanoma),growth (M14 melanoma),growth (HCT-15 colon),growth (HT29 colon),growth (SNB-75 CNS),growth (SNB-19 CNS),growth (U251 CNS),growth (PC-3 prostate),growth (SK-MEL-5 melanoma),growth (UACC-62 melanoma),growth (LOX IMVI melanoma),growth (SK-MEL-28 melanoma)
NNC(=O)c1ccc(C(=O)NN)cc1,109%,112%,98%,117%,111%,106%,106%,115%,94.6%,114%,112%,97.9%,113%,103%,93.2%,114%,108%,97.6%,102%,114%
CC(C)=CCC[C@](C)(O)[C@H]1CC[C@]2(C)[C@@H]1CC[C@@H]1[C@@]3(C)CC/C(=N/O)C(C)(C)[C@@H]3CC[C@]12C,-15.4% [100 µM] (active),10.9% [100 µM],-69.7% [100 µM] (active),-34.2% [100 µM] (active),-32.5% [100 µM] (active),11.5% [100 µM],-66.5% [100 µM] (active),-53.9% [100 µM] (active),19.8% [100 µM],-13.6% [100 µM] (active),29.7% [100 µM],-43.5% [100 µM] (active),-38.8% [100 µM] (active),-28.8% [100 µM] (active),-81.5% [100 µM] (active),-52.1% [100 µM] (active),-45.3% [100 µM] (active),-59.2% [100 µM] (active),-9.59% [100 µM] (active),-36.1% [100 µM] (active)
COc1cc(NN=C(c2ccc(O)cc2)c2ccc(O)cc2)c([N+](=O)[O-])cc1[N+](=O)[O-],90.5%,109%,120%,91.9%,-34.4% (active),72.3%,112%,5.64% (active),-14.4% (active),-15.9% (active),35%,98.1%,98.4%,-4.74% (active),40.5%,73.1%,14.3%,73.9%,34.4%,81%
c1cc2ccc3cc2cc1CNCCN1CCNCc2ccc4ccc(cc4c2)CNCCN(CCNC3)CCNCc2ccc3ccc(cc3c2)CNCC1,-10.1% (active),12.6%,-13% (active),-23.7% (active),11.4%,-13.6% (active),66.8%,-41% (active),100%,96.3%,94.5%,1.47% (active),-12.6% (active),-7.68% (active),-4.66% (active),-0.11% (active),88.6%,30.1%,-7.72% (active),62.8%
CCN1c2ccccc2C(Cl)(c2ccc(N(C)C)cc2)c2ccccc21,74.1%,60.8%,9.82% (active),70.3%,59.4%,54.2%,88.4%,93.7%,70.3%,72.9%,73.6%,3.81% (active),68.5%,53.8%,19.5%,25.6%,78.9%,51.6%,18.9%,86.2%
COc1ccc2nc3cc(Cl)ccc3c(Nc3ccc(O)cc3)c2c1,48.4%,54.8%,83.5%,84.4%,83.2%,72.8%,84.9%,80.8%,102%,94.8%,52.9%,57.9%,89.6%,81.9%,70.5%,89.2%,88.6%,80.4%,43.5%,107%
CC[C@]1(O)CC2CN(CCc3c([nH]c4ccccc34)[C@@](C(=O)OC)(c3cc4c(cc3OC)N(C=O)[C@H]3[C@@](O)(C(=O)OC)[C@H](OC(C)=O)[C@]5(CC)C=CCN6CC[C@]43[C@@H]65)C2)C1 (stereo not given in full),-46.8% (active),14.7%,54.7%,-31.3% (active),65.2%,3.28% (active),6.3% (active),5.55% (active),53.8%,4.87% (active),16%,4.12% (active),38.7%,43.8%,8.14% (active),35.1%,-38% (active),35.6%,26%,61%
